Screens as filed in PubChem BioAssay.
Rows were chosen to be rich in hits. Some 2.4% of all compounds tested hit in one or more screens of this group.
FEN1 inh: human FEN1 inhibition; P39748; Recombinant FEN1 flap cleavage, fluorescence, 15 min; 390,000 tested, 0.35% active; Potency, µM (doses to about 114 µM), actives largely listed as inhibitors; also: nearly all actives have a fitted effect of over 65% in size
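Concentration–response screening of FEN1 (10 nM): 15 min compound preincubation at room temperature, reaction started with 50 nM substrate and read at 0 and 15 min. Corrected, normalized data were fitted by a four-parameter Hill equation.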
POLI inh: inhibitors of human DNA polymerase iota. Q9UNA4. Pol iota fluorescent replication assay, 10 min. Potency, µM (series often up to 115 µM), hits mostly inhibitors. 390,000 tested, 1% active
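Fluorescent replication assay read twice, at 0 min and 10 min after adding 50 nM (final) substrate. Enzyme (10 nM) and compounds were first incubated 15 min at room temperature; enzyme-free buffer wells were negative controls.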
POLB inh: blocks human DNA polymerase beta activity. Pol beta primer extension/strand displacement, fluorescence kinetic. Potency, µM (top dose mostly 114 µM), actives largely listed as inhibitors. 340,000 tested, 1.3% active. AID 485314
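Pol beta (10 nM) was preincubated with compound for 15 min at room temperature. The reaction was then started with 50 nM substrate and read immediately and after a further 10 min at room temperature.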
POLK inh: DNA polymerase kappa (human) inhibition; Q9UBT6; purified Pol kappa, fluorescent DNA synthesis assay, 10 min; Potency, µM (doses to about 107 µM), hits mostly inhibitors; 400,000 tested, 0.53% active
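First, compounds were pin-transferred onto 10 nM Pol kappa. After 15 min at room temperature, substrate was added to 50 nM final. Fluorescence was then measured kinetically at 0 and 10 min.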
Pol eta inh: DNA polymerase eta (human) inhibition; Q9Y253; AID 588591; Potency, µM (top dose mostly 114 µM), usual class: inhibitors; 390,000 tested, 1.2% active; recombinant Pol eta, fluorescent DNA replication assay
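Fluorescent replication assay: 50 nM final substrate added after a 15 min room-temperature compound preincubation with 10 nM enzyme. Signal taken at 0 min and again at 10 min.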
WRN helicase inh: WRN helicase (human) inhibition | WRN helicase unwinding, fluorescent forked duplex, kinetic | Potency, µM (top dose mostly 114 µM), hits mostly inhibitors | 360,000 tested, 0.46% active; also: nearly all actives have a fitted effect of over 55% in size
Target sequence (Q14191 whole entry, looked up): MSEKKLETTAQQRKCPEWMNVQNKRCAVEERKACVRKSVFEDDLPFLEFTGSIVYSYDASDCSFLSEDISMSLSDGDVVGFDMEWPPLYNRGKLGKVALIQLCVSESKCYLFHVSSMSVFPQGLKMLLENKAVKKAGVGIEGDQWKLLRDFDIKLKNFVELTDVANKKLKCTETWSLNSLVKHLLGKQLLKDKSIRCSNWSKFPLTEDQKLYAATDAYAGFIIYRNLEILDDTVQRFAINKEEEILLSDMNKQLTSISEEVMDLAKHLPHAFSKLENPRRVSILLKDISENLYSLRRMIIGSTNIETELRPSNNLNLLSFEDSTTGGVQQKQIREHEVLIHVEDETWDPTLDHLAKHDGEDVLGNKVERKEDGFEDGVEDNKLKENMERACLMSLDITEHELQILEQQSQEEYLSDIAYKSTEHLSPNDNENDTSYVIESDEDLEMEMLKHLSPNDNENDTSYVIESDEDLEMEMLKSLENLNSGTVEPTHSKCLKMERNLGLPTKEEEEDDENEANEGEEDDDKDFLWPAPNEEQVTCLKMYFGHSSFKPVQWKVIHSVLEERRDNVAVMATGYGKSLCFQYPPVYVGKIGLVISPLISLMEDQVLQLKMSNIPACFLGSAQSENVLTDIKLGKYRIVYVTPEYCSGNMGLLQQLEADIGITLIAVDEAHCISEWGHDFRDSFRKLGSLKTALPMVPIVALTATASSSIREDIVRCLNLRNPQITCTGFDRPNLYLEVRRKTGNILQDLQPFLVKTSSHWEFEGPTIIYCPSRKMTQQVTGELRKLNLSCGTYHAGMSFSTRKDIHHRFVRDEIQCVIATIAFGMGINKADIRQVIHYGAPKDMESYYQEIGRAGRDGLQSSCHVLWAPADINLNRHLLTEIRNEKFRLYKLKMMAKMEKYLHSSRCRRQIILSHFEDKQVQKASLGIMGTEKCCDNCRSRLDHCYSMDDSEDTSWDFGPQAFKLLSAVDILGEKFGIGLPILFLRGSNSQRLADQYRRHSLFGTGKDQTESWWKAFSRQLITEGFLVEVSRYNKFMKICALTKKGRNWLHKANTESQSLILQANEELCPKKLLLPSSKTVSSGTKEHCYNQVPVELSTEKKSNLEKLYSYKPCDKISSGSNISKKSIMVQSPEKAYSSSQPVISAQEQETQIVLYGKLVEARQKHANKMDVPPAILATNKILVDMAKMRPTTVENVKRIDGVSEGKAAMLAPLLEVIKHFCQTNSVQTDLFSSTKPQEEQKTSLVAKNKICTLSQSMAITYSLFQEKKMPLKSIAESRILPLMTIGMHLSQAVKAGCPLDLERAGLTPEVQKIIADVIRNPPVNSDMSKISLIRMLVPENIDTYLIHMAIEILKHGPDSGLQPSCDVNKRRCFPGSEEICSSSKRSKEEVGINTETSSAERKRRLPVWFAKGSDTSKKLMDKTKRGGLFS
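Primary qHTS, 1536-well format. 20 nM WRN + compound, 15 min RT; start with 100 nM forked fluorophore/quencher duplex, 2 mM ATP (final); kinetic read ex 525/em 598 nm.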
Hits are given with their value; i = inactive; ? = inconclusive; nt = not tested or not shown; ! = a repeat was not active; [ ] = another dose, or the depositor's remark. Calls follow the shape of the dose curve; as a rule, active = well fitted curve in the direction sought with a large enough effect; inconclusive = small, poorly fitted or top-dose-only effect, or another doubt; inactive = no such curve, though single readings can be large; an effect the other way counts as inactive or inconclusive.

SMILES	FEN1 inh	POLI inh	POLB inh	POLK inh	Pol eta inh	WRN helicase inh
O=C(Nc1nnc(S(=O)(=O)N2CCc3ccccc32)s1)c1ccccc1Cl	i	i	i	i	i	nt
Cc1ccc(C(=O)N/N=C\c2ccc(-c3ccc(Cl)c(Cl)c3)o2)cn1	i	i	20µM	i	i	i
COC(=O)c1ccc(CNc2ccc(C(C)=O)cc2)cc1	nt	nt	nt	nt	nt	i
Cc1cc2nc(C(C)(C)C)c(CC3CCCCC3)n2c(C)c1Br	nt	nt	nt	nt	nt	i
NS(=O)(=O)c1ccc(N/N=C/c2ccccc2C(=O)O)c([N+](=O)[O-])c1	i	i	i	i	i	i
O=C(Nc1ccccc1Cc1ccccc1)c1ccccc1NS(=O)(=O)c1ccc(Cl)s1	?	i	?	i	79µM	i
O=[N+]([O-])c1ccc(-c2nc(Nc3ccc(O)cc3)c3ccccc3n2)cc1	i	i	i	i	i	i
COc1ccc2c(c1)c(=O)oc1cc3oc(C)c(C)c3cc12	nt	nt	25.1µM	nt	nt	nt
COc1ccc(NC(=O)c2c(NCc3cccs3)sc3c2CCCC3)cc1	i	i	i	i	i	nt
COC(=O)CCNC(=O)N1CCN(c2nnc(C)c3c(C)n(-c4ccc(Cl)cc4)nc23)CC1	i	i	i	i	nt	nt
COc1ccc(CCSc2n[nH]c(C(C)C)n2)cc1	i	i	nt	i	nt	nt
C=CCn1c(SCc2nc3sc(C(=O)O)c(C)c3c(=O)[nH]2)nnc1-c1ccc(F)cc1	i	i	i	i	?	i
Cc1cc(-c2ccccc2)c2c(=O)[nH][nH]c2n1	i	79µM	i	i	i	i
O=C1C(Cl)=C(Nc2ccc3cn[nH]c3c2)C(=O)c2ccccc21	?	?	?	i	50.1µM	i
O=C(Nc1ccccc1)c1cc(C2COCCN2C(=O)c2cccs2)on1 (configuration not stated)	nt	nt	nt	nt	nt	i
O=C(COc1ccccc1[N+](=O)[O-])OCCCOC(=O)COc1ccccc1[N+](=O)[O-]	i	i	i	i	i	i
NC1=NC(=O)/C(=C/c2cccs2)S1	i	i	i	i	i	i
O=C(N/N=C/c1cccnc1)c1cccc(NC(=O)c2ccc(Cl)cc2)c1	i	?	40µM	i	?	?
Cc1ccc(NC(=O)Cn2c(O)c(N=NC(=O)c3cc([N+](=O)[O-])ccc3O)c3ccccc32)cc1	nt	nt	i	nt	nt	nt
Nc1nc(N)c2c(Oc3ccc(F)cc3)cccc2n1	i	?	nt	i	nt	nt
CC(C)n1c(=S)[nH]c2c1c(=O)[nH]c(=O)n2C	i	i	i	i	i	89.1µM
Nc1c(S(=O)(=O)O)cc(Nc2ccc(Nc3nc(Cl)nc(Nc4ccc(S(=O)(=O)O)cc4)n3)c(S(=O)(=O)O)c2)c2c1C(=O)c1ccccc1C2=O	2µM	1.6µM	1.1µM	2.7µM	0.63µM	nt
Cc1ccc(NC(=O)CN2C(=O)N/C(=C/c3cc(C)n(-c4cccc(C(=O)O)c4)c3C)C2=O)cc1	i	45µM	10µM	?	20µM	?
COc1ccc(CN(Cc2ccccc2)C(=O)Nc2ccccc2)cc1COc1ccc(NC(C)=O)cc1	i	i	nt	i	nt	nt
CC(NS(=O)(=O)c1ccccc1)C(=O)NCc1ccco1 (configuration not stated)	i	40µM	?	?	?	i[11.6 µM]
SMILES	FEN1 inh	POLI inh	POLB inh	POLK inh	Pol eta inh	WRN helicase inh
Cc1ccc(CC2S/C(=C(/C#N)C(=O)NCc3ccco3)N(c3ccccc3)C2=O)cc1 (configuration not stated)	i	i	i	i	i	i
O/C(=C\c1nc2ccccc2nc1/C=C(\O)c1ccccc1)c1ccccc1	i	i	i	i	i	44.7µM
Cc1ccc(-c2nnn3c2nc(N2CCC(C)CC2)c2ccccc23)cc1	i	i	i	?	i	nt
COc1ccc(OC)c(S(=O)(=O)Nc2ccc(O)c(Sc3ncn[nH]3)c2)c1	i	?	79µM	i	?	?
CCOC(=O)c1sc(NC(=O)c2ccc(=O)[nH]c2)nc1C	i	i	i	i	?	i
Cc1ccccc1S(=O)Cc1ccc(C(=O)NCc2ccccc2Cl)o1 (configuration not stated)	i	i	i	i	i	nt
Cc1nc2ccc(NC(=O)C3(C)CCCN(C(C)C)C3)cc2o1 (configuration not stated)	nt	nt	nt	nt	nt	i
Cc1ccc(CNC(=O)CSc2nc(=O)n3ccccc3n2)cc1	i	i	nt	i	i	i
CCc1ccc([C@@H]2CC=C(C(=O)O)[C@H](c3ccc(C(C)(C)C)cc3)N2S(=O)(=O)c2ccc(C)cc2)cc1	?	i	nt	i	31.6µM	?
CC1(C)C(=O)Nc2ccccc2N1C(=O)COC(=O)c1cccnc1	i	28.2µM	nt	i	?	i[11.6 µM]
COc1ccc(Nc2nc(N3CCCC3)nc3ccccc23)c(OC)c1	50µM	?	20µM	i	i	?
Cc1ccc(S(=O)(=O)N2CCN(c3nc(-c4cccs4)nc4ccccc34)CC2)c(C)c1	i	i	nt	i	nt	nt
N#C/C(=C/c1ccc(-c2cc(C(=O)O)cc(C(=O)O)c2)o1)c1nc2ccccc2s1	nt	nt	20µM	nt	nt	nt
CCn1c(C)cc(/C=C2\NC(=O)N(CC(=O)Nc3cccc(C)c3)C2=O)c1C	i	i	i	i	i	i
CCCC1=Nc2cc(C(=O)NC(C)c3ccccc3)ccc2Sc2ccc(C)cc21 (configuration not stated)	?	89.1µM	i	?	i	nt
CCN1CCOC(=O)C1CC(=O)Nc1cc(Cl)ccc1C (configuration not stated)	i	i	i	i	i	nt
CCCN(C(=O)Cc1c(C(=O)O)[nH]c2ccc(Cl)cc12)c1ccc(OCC)cc1	i	i	50µM	i	i	nt
CCCc1ccc(OCc2nc(-c3ccc(NC(=O)c4ccco4)cc3)no2)cc1	i	?	35.5µM	i	i	i
CC(C)n1c(O)c(/C=C2\C=NN=C2c2ccccc2)sc1=S	i	i	i	i	i	i
Cc1c(CCC(=O)N2CCC(C(=O)O)CC2)c(=O)oc2cc3oc4c(c3cc12)CCCC4	i	i	35.5µM	i	i	i
CC(C)Nc1cc(N2CCN(C3CCCCC3)CC2)c2noc3c2c1C(=O)c1ccccc1-3	i	i	i	i	i	nt
O=c1c(=O)n(-c2cccc(Cl)c2)ccn1Cc1cccc(F)c1	i	i	31.6µM	i	i	nt
COCOCCn1cc(CN2CCS(=O)(=O)N(Cc3ccc(-c4ccc(OC)nc4)cc3)C(C(C)C)C2=O)nn1 (configuration not stated)	nt	nt	nt	nt	?	i
CC(C)Cn1c(-c2ccco2)nc2c(c(=O)c3ccccc3n2C)c1=O	nt	nt	39.8µM	nt	nt	nt
O=C1C=CC(=O)N1c1cccc(-c2ccccc2)c1	i	?	i	i	?	31.6µM
